# In ChEMBL document CHEMBL1961873, “Compounds: GSK PKIS; Assays: Nanosyn kinase panel” (2012):
# How the values were obtained:
# [1] = biological target: Sphingosine kinase 1 (Homo sapiens) (UniProt Q9NYA1); conditions: at 1 µM;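 also: mean SPHK1 inhibition value reported from the GSK PKIS kinase panel screen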
# [2] = biological target: T1, Sphingosine kinase 2 (Homo sapiens) (UniProt Q9NRA0); conditions: at 0.1 µM
# T1 sequence (whole entry): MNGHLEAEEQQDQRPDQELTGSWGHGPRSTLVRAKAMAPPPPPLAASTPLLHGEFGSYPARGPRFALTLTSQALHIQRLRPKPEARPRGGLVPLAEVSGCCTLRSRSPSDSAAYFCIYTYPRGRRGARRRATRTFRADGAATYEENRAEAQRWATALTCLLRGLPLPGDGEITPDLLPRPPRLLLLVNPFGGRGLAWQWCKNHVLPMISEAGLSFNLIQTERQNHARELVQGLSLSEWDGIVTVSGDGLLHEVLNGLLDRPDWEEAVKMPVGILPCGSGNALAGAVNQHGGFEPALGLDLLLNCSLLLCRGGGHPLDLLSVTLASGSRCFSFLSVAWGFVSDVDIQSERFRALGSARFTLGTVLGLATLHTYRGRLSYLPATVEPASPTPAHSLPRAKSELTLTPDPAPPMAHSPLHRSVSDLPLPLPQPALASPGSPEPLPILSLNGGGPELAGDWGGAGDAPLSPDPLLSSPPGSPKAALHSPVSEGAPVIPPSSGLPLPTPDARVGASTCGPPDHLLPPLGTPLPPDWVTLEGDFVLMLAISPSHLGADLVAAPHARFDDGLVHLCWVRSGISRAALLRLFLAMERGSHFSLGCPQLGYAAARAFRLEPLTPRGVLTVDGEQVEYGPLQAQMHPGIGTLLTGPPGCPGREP
# [3] = biological target: T1, Sphingosine kinase 2 (Homo sapiens); conditions: at 1 µM
# [4] = biological target: Casein kinase II subunit alpha (Homo sapiens) (UniProt P68400); conditions: at 0.1 µM
# [5] = biological target: Casein kinase II subunit alpha (Homo sapiens) (UniProt P68400); conditions: at 1 µM
# [6] = biological target: T2, Inhibitor of nuclear factor kappa-B kinase subunit alpha (Homo sapiens) (UniProt O15111); conditions: at 0.1 µM
# T2 sequence (whole entry): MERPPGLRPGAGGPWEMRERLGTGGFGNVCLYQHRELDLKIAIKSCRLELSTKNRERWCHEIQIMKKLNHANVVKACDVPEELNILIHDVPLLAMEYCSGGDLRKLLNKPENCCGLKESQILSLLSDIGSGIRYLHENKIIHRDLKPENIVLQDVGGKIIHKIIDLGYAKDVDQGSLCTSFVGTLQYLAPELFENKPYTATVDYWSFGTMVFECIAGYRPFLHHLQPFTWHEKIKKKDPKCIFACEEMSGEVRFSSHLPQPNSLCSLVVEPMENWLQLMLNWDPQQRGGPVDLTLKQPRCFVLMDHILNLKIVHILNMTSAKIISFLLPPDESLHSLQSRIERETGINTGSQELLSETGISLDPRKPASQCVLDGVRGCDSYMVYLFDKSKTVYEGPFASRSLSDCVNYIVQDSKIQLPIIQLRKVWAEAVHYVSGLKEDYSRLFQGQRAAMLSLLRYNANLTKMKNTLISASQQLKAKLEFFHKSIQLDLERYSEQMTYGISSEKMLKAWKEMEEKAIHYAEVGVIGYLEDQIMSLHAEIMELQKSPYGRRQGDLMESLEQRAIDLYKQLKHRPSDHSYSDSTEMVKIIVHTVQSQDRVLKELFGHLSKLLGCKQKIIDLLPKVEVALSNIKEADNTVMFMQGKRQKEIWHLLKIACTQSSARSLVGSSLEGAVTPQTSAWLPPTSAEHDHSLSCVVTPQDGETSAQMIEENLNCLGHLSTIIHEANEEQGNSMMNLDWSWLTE
# [7] = biological target: T2, Inhibitor of nuclear factor kappa-B kinase subunit alpha (Homo sapiens); conditions: at 1 µM
# [8] = biological target: T3, Inhibitor of nuclear factor kappa-B kinase subunit beta (Homo sapiens) (UniProt O14920); conditions: at 0.1 µM
# T3 sequence (whole entry): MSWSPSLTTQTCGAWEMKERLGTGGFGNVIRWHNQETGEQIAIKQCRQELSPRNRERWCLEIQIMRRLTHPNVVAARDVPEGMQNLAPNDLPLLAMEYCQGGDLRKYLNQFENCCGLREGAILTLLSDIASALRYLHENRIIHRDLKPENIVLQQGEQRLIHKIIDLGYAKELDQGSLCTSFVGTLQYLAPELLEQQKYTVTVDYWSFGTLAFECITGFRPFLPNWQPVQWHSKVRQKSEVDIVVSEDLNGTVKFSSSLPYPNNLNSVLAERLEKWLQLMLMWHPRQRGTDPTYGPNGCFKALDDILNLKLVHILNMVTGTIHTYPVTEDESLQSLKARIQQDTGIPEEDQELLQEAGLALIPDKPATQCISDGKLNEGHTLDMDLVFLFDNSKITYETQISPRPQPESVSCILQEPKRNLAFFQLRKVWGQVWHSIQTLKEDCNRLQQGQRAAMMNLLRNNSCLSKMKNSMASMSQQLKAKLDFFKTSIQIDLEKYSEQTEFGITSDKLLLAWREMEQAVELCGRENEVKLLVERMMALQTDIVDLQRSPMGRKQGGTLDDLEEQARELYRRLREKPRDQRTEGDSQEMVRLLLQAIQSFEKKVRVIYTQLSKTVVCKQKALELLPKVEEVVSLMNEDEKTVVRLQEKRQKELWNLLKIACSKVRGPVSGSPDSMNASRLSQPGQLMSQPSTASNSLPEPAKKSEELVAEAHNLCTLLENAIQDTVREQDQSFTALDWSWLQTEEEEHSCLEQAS
# [9] = biological target: T3, Inhibitor of nuclear factor kappa-B kinase subunit beta (Homo sapiens); conditions: at 1 µM
# [10] = biological target: T4, Inhibitor of nuclear factor kappa-B kinase subunit epsilon (Homo sapiens) (UniProt Q14164); conditions: at 0.1 µM
# T4 sequence (whole entry): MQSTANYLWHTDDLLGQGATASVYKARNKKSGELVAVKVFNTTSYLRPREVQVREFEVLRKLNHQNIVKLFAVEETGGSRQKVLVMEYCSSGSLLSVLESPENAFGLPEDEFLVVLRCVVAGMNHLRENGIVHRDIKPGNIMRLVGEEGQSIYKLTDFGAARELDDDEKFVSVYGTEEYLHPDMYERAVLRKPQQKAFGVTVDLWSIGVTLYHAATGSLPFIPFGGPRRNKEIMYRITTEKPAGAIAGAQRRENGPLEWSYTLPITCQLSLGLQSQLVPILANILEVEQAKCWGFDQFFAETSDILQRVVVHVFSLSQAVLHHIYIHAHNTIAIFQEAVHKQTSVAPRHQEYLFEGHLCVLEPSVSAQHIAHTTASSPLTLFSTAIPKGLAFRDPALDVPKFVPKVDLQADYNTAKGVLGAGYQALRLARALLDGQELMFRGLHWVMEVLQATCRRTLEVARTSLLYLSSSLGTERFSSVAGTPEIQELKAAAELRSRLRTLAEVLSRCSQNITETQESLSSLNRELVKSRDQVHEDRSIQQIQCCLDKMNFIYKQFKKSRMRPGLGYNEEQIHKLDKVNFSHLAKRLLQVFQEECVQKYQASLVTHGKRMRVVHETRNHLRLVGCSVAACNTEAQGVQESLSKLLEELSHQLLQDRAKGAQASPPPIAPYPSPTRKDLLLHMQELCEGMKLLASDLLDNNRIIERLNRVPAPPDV
# [11] = biological target: T4, Inhibitor of nuclear factor kappa-B kinase subunit epsilon (Homo sapiens); conditions: at 1 µM
# [12] = biological target: T5, Serine/threonine-protein kinase Nek1 (Homo sapiens) (UniProt Q96PY6); conditions: at 0.1 µM
# T5 sequence (whole entry): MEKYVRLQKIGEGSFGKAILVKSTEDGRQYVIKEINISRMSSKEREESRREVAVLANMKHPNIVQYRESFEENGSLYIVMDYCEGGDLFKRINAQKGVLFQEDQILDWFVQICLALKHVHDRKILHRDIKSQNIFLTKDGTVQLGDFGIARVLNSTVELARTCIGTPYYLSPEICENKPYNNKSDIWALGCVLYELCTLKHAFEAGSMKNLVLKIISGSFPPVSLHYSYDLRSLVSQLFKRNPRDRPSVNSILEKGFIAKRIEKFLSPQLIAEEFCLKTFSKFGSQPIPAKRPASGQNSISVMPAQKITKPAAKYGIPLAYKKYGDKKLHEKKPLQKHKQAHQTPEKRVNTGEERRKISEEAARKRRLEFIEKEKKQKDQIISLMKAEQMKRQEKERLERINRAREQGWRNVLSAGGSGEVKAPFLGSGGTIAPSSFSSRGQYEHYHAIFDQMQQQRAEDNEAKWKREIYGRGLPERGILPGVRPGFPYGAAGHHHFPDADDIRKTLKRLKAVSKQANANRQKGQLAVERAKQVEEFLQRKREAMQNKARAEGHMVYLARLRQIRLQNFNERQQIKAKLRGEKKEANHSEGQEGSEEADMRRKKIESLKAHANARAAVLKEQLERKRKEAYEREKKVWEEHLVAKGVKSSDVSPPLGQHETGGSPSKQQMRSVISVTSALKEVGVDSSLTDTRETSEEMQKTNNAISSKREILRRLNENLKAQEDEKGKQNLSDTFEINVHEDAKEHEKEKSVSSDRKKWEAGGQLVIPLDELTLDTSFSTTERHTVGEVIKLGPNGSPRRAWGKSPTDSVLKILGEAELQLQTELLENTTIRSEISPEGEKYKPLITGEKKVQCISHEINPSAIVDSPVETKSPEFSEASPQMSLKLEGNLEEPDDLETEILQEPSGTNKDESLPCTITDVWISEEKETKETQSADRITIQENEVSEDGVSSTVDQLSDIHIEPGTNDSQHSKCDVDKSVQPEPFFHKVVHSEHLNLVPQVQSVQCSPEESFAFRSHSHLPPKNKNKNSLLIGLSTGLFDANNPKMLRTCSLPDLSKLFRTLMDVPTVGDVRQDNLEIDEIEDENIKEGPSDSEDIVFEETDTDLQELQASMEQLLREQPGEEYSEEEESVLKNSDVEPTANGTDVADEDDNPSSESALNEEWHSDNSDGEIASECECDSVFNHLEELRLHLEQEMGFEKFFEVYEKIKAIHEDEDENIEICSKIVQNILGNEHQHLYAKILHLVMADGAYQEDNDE
# [13] = biological target: T5, Serine/threonine-protein kinase Nek1 (Homo sapiens); conditions: at 1 µM
# [14] = biological target: T6, Serine/threonine-protein kinase Nek2 (Homo sapiens) (UniProt P51955); conditions: at 0.1 µM
# T6 sequence (whole entry): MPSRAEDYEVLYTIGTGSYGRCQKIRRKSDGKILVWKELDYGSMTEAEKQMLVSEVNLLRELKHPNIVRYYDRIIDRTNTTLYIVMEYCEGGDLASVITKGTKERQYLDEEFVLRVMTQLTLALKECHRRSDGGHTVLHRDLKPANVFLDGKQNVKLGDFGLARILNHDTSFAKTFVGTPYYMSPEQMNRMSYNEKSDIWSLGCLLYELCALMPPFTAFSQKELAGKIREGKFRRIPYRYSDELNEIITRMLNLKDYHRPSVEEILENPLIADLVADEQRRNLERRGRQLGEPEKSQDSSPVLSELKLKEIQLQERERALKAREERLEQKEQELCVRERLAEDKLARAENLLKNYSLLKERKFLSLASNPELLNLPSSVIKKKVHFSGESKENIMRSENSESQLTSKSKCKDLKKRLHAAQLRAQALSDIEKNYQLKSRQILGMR
# [15] = biological target: T6, Serine/threonine-protein kinase Nek2 (Homo sapiens); conditions: at 1 µM
# [16] = biological target: Serine/threonine-protein kinase Nek6 (Homo sapiens) (UniProt Q9HC98); conditions: at 0.1 µM
# [17] = biological target: Serine/threonine-protein kinase Nek6 (Homo sapiens) (UniProt Q9HC98); conditions: at 1 µM
# [18] = biological target: Serine/threonine-protein kinase Nek7 (Homo sapiens) (UniProt Q8TDX7); conditions: at 0.1 µM
# [19] = biological target: Serine/threonine-protein kinase Nek7 (Homo sapiens) (UniProt Q8TDX7); conditions: at 1 µM
# [20] = biological target: T7, Serine/threonine-protein kinase Nek9 (Homo sapiens) (UniProt Q8TD19); conditions: at 0.1 µM;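 also: reported value is the mean percent inhibition of NEK9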
# T7 sequence (whole entry): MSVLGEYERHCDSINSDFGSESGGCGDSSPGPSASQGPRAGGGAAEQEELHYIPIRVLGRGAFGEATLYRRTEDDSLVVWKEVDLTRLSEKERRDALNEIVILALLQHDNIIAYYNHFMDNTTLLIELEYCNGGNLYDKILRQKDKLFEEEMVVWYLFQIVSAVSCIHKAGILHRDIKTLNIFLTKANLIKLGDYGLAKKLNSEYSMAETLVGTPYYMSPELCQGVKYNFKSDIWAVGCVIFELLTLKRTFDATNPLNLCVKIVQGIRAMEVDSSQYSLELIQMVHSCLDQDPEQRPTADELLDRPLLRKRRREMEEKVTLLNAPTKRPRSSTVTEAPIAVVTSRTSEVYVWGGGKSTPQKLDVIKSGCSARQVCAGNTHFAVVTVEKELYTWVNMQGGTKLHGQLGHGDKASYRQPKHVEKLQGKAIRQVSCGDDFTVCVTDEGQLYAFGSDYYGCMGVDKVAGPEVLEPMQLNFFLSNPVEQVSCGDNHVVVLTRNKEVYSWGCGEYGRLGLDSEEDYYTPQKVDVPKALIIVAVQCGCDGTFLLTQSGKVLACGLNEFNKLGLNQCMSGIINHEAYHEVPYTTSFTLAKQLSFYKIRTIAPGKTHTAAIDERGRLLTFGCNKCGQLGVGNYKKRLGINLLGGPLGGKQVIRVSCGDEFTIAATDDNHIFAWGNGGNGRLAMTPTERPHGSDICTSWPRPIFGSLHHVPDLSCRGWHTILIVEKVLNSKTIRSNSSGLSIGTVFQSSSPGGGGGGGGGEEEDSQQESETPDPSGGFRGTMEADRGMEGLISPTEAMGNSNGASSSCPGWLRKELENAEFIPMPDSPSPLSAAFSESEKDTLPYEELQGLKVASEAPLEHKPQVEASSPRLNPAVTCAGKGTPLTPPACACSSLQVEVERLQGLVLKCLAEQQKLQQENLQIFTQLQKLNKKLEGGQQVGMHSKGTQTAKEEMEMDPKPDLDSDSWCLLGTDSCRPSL
# Chain of Casein kinase II subunit alpha (Homo sapiens) (P68400 whole entry, looked up): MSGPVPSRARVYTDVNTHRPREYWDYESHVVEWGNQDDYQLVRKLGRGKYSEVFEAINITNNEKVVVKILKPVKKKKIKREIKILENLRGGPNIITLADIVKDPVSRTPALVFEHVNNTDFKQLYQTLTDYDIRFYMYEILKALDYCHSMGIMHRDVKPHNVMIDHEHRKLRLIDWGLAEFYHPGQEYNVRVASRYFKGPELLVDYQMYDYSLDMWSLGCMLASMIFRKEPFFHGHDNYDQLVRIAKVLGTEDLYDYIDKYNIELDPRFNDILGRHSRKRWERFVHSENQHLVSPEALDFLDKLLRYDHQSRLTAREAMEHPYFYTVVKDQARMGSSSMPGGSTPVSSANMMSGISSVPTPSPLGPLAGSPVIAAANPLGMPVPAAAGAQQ
# Chain of Serine/threonine-protein kinase Nek6 (Homo sapiens) (Q9HC98 whole entry): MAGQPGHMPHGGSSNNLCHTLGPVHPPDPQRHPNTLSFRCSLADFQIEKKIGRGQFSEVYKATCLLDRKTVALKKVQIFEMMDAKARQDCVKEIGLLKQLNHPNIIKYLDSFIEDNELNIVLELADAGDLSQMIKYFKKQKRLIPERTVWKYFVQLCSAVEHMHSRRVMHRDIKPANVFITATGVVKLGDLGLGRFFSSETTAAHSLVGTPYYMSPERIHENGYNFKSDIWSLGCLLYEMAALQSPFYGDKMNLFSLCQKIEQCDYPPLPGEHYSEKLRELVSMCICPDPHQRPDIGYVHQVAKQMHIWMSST
# Chain of Serine/threonine-protein kinase Nek7 (Homo sapiens) (Q8TDX7 whole entry, looked up): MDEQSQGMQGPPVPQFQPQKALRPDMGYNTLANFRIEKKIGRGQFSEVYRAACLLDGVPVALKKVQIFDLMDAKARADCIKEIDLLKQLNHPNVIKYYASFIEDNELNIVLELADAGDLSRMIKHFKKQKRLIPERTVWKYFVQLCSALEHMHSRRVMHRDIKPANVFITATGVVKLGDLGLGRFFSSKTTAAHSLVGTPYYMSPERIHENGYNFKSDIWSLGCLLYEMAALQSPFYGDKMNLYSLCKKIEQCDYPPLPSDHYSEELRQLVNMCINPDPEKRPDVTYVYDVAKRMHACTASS
# Chain of Sphingosine kinase 1 (Homo sapiens) (Q9NYA1 whole entry): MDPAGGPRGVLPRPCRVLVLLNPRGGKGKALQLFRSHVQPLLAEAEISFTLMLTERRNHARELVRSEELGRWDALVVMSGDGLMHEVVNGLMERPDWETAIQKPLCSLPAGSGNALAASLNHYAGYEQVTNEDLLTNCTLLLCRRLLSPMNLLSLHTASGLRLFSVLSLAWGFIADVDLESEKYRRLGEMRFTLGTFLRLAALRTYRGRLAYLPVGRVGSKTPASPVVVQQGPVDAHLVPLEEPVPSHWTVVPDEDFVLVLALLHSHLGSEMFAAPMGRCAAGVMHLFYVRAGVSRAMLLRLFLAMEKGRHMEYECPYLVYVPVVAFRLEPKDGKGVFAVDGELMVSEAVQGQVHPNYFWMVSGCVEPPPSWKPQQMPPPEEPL
structure (smiles),measurement,setting,value
NS(=O)(=O)c1cccc(-c2ccc3c(NC(=O)C4CC4)n[nH]c3c2)c1,inhibition,[1],2.86%
same,inhibition,[2],0.74%
same,inhibition,[3],-0.18%
same,inhibition,[4],0.11%
same,inhibition,[5],-0.44%
same,inhibition,[6],11.4%
same,inhibition,[7],5.2%
same,inhibition,[8],-0.49%
same,inhibition,[9],-1.55%
same,inhibition,[10],-4.07%
same,inhibition,[11],-3.2%
same,inhibition,[12],-0.9%
same,inhibition,[13],-0.76%
same,inhibition,[14],-1.41%
same,inhibition,[15],-0.18%
same,inhibition,[16],-1.88%
same,inhibition,[17],-0.37%
same,inhibition,[18],1.22%
same,inhibition,[19],-2.64%
same,inhibition,[20],4.44%
